# Results from PubChem BioAssay (NCI).
# The panel holds about 83,000 compounds, 20% with a hit somewhere; the sample as a whole holds those more often.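 96-well plates, one dose, 48 hours. Percent growth reported; active if below 10.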 Unmarked numbers belong to inactive results. The source made the active and inactive calls.
# Experiments:
# Test in all cases: NCI-60 one-dose screen, 48 h (100 = growth as untreated, 0 = no growth, -100 = all killed)
# Settings in all cases: 10 µM
# [1] = tested on: HCT-15 colon
# [2] = tested on: HT29 colon
# [3] = tested on: SNB-75 CNS
# [4] = tested on: SNB-19 CNS
# [5] = tested on: U251 CNS
# [6] = tested on: PC-3 prostate
# [7] = tested on: SK-MEL-5 melanoma
# [8] = tested on: UACC-62 melanoma
# [9] = tested on: LOX IMVI melanoma
# [10] = tested on: SK-MEL-28 melanoma
# [11] = tested on: SK-MEL-2 melanoma
# [12] = tested on: EKVX NSCLC
# [13] = tested on: UO-31 renal
# [14] = tested on: TK-10 renal
# [15] = tested on: ACHN renal
# [16] = tested on: CAKI-1 renal
# [17] = tested on: A498 renal
# [18] = tested on: CCRF-CEM leukemia
# [19] = tested on: MOLT-4 leukemia
SMILES,growth [1],growth [2],growth [3],growth [4],growth [5],growth [6],growth [7],growth [8],growth [9],growth [10],growth [11],growth [12],growth [13],growth [14],growth [15],growth [16],growth [17],growth [18],growth [19]
COC(=O)[C@]12CC[C@@H](C)[C@H](C)[C@@H]1C1=CC[C@@H]3[C@@]4(C)C[C@@H](O)[C@H](O)[C@@](C)(CO)[C@@H]4[C@H](O)C[C@@]3(C)[C@]1(C)CC2,-51.4% (active),-90.5% (active),-37.7% (active),-23.4% (active),-94.6% (active),-34.5% (active),-95.8% (active),-64% (active),-93% (active),-48.4% (active),-88.2% (active),-33.1% (active),-52.2% (active),-56.9% (active),-48.3% (active),0.468% (active),-80.2% (active),-43.7% (active),-51.9% (active)
O=C(NCCc1nccs1)c1cnc2c(S)cccc2c1,17.6%,20.4%,44.1%,28.5%,12.8%,34.2%,-22.1% (active),-6.53% (active),2.38% (active),30.5%,22.6%,16.3%,12.9%,38.5%,29%,19%,-2.06% (active),15.4%,15.1%
O=S(=O)(NCCO)c1ccc(OCCOc2ccc(S(=O)(=O)NCCO)cc2)cc1,103%,100%,95%,102%,93.7%,89.1%,96.5%,95.2%,96.6%,105%,100%,99.1%,81.9%,99.5%,101%,94.2%,86.1%,102%,99.6%
CNC(=O)c1cc(Oc2ccc(NC(=O)Nc3ccc(Cl)c(OC(C)C)c3)c(F)c2)ccn1,41.4%,41.6%,75.3%,66.3%,58.8%,32.4%,4.12% (active),34.2%,45.2%,70.7%,50.2%,34.8%,45.2%,66.7%,41.9%,64.1%,48.7%,46.8%,30.9%
O=C(O)CNS(=O)(=O)c1ccc(OCCOc2ccc(S(=O)(=O)NCC(=O)O)cc2)cc1,96%,98%,97.2%,106%,99.9%,96.5%,97.4%,102%,96.8%,106%,98.5%,102%,85.7%,92.7%,102%,99.5%,96.4%,112%,106%
N#Cc1ccc(-n2cnc(NC(=O)[C@H]3CCN(C#N)C3)c2)cc1,11.1%,15.6%,-1.74% (active),35.1%,7.35% (active),32%,12.1%,18.8%,16.5%,36.4%,-31.7% (active),20.4%,18.6%,21.1%,11.8%,34.9%,-18.4% (active),12.3%,9.28% (active)
N#CN1CC[C@H](C(=O)Nc2ncc(-c3ccccc3)s2)C1,3.19% (active),-35.6% (active),-43.8% (active),12.4%,2.64% (active),11.1%,-56% (active),-37.1% (active),4.1% (active),5.29% (active),-43.8% (active),-0.13% (active),7.47% (active),-30.9% (active),4.65% (active),9.65% (active),-47% (active),9.27% (active),-19.7% (active)
O=C(N/N=C\c1cc(Cl)ccc1O)c1ccncc1,26.3%,65.4%,74.2%,62%,43.9%,61%,37%,46.2%,30.9%,64.5%,96.9%,83.2%,41.6%,66.3%,27.7%,49.2%,104%,11.3%,15.9%
